HT1080-NT tox: qHTS for induction of synthetic lethality in tumor cells producing 2HG: qHTS for the HT-1080-NT fibrosarcoma cell line; actives 1.6% (n = 360,000); HT-1080-NT fibrosarcoma viability, CellTiter-Glo ATP luminescence, 48 h; AID 686970, 2013; Potency, µM (titrated, usually from 46.1 µM), for inactives: at the highest dose activity, negative = less viability, hits mostly cytotoxic;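 note: NT is the 2HG producing partner of a matched IDH1 knockdown line; 0% = DMSO-treated cells and -100% = media-only wells without cells; nearly all actives have a fitted effect of over 55% in size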
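750 cells/well, RPMI + 5% FBS; 2 h settle, compound pin-transfer, 48 h at 37 degrees C. CellTiter-Glo 10 min RT, luminescence. Normalized to DMSO and media-only wells.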
HT1080 IDH1KD tx: qHTS for induction of synthetic lethality in tumor cells producing 2HG: qHTS for the HT-1080-IDH1KD cell line; HT-1080 IDH1 knockdown viability, ATP luminescence, 48 h; AID 686971, 2013; Potency, µM (highest dose often 46.1 µM), for inactives: at the top dose activity, negative = toxicity, usual class: cytotoxic; actives 2% (n = 360,000);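 note: 0% = DMSO wells and -100% = cell-free medium wells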
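% activity derives from luminescence (CellTiter-Glo), normalised to DMSO and no-cell wells. HT-1080-IDH1KD cells, 750/well, had 48 h compound exposure at 37 °C.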
SW480 rereplic: A quantitative high throughput screen for small molecules that induce DNA re-replication in SW480 colon adenocarcinoma cells; actives 1.8% (n = 340,000); SW480 DNA re-replication, Hoechst DNA content imaging, 48 h; Potency, µM (top dose mostly 46.1 µM), inactives show at the top dose re-replication activation, usual class: activators; note: % of control where 0% means no effect; nearly all actives have a fitted effect of over 55% in size
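Cells (250 per well) received 23 nL compound or DMSO by pin tool and were kept 48 hr at 37 C, 5% CO2. Nuclei were then stained with Hoechst for 40 min and scanned for DNA content.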
KB-3-1 cytotox: qHTS assay for MDR1-selective chemotherapeutics: Primary screen using the parental adenocarcinoma cell KB-3-1; KB-3-1 viability, CellTiter-Glo ATP luminescence, 72 h; actives 1.4% (n = 400,000); AID 1347075, 2019; Potency, µM (series often up to 46.1 µM), usual class: cytotoxic; note: % is set by controls: 0 for no effect and ±100 for the full control effect; nearly all actives have a fitted effect of over 60% in size
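Cells are dispensed, compounds pinned in, plates held at 37 °C for 72 h, then CellTiter-Glo is added and luminescence read after 10 minutes. Cell line: parental KB-3-1 in phenol-red-free DMEM, 10% FBS.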
KB-V1 cytotox: qHTS assay for MDR1-selective chemotherapeutics: Primary screen using the drug-selected MDR subline cells KB-V1; KB-V1 MDR cells viability, CellTiter-Glo, 72 h; Potency, µM (series often up to 46.1 µM), usual class: cytotoxic; actives 3.4% (n = 400,000); AID 1347076, 2019; note: % is set by controls: 0 for no effect and ±100 for the full control effect; nearly all actives have a fitted effect of over 60% in size
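Cytotoxicity toward P-gp-expressing KB-V1 cells was determined as loss of CellTiter-Glo luminescence after 72 h at 37 degrees C. Compounds were tested in quantitative HTS format across a concentration range, with curves fitted to normalized data.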
MCF10A rereplic: A quantitative high throughput screen for small molecules that induce DNA re-replication in MCF 10a normal breast cells; Potency, µM (doses to about 46.1 µM), without a hit: at the highest dose activity, positive = re-replication, usual class: activators; AID 624296, 2012; MCF 10A DNA re-replication, Hoechst nuclear intensity, 48 h; actives 2.9% (n = 350,000); note: % of control where 0% means no effect; nearly all actives have a fitted effect of over 50% in size
The depositor's hits bear a star; i = inactive; ? = inconclusive; . = not tested or not shown; ! = a repeat was not active; [ ] = another dose, or the depositor's remark. An excerpt weighted towards active compounds, which were near 7.9% of everything screened. Calls come from the whole dose curve; as a rule, active = well fitted curve in the direction sought with a large enough effect; inconclusive = small, poorly fitted or top-dose-only effect, or another doubt; inactive = no such curve, though single readings can be large; an effect the other way counts as inactive or inconclusive. Potency is the fitted concentration of half-maximal effect.

SMILES | HT1080-NT tox | HT1080 IDH1KD tx | SW480 rereplic | KB-3-1 cytotox | KB-V1 cytotox | MCF10A rereplic
COc1ccc(Br)cc1C(=O)N/N=C/c1cccnc1 | 19% | 8% | -5% | i | i | -2%
Nc1ncnc2c(C3OC(CO)C(O)C3O)scc12 (configuration not stated) | 0.26µM* | 0.037µM* | ? | 0.1µM* | ? | ?
O=C(N/N=C/c1ccccc1O)C1CC(=O)N(c2ccc(Cl)cc2)C1 (configuration not stated) | ? | 3.3µM* | 5.8µM* | ? | i | ?
CC(=O)c1c(C)[nH]c(C(=O)NCCc2cccc(C)c2)c1C | -15% | ? | -44% | i | i | 4%
CC(NCCC(c1ccccc1)c1ccccc1)c1ccccc1 (configuration not stated) | ? | ? | 7.3µM* | i | ? | ?
N#Cc1cnn(-c2ccc([N+](=O)[O-])cc2[N+](=O)[O-])c1N | -2% | -29% | . | 18µM* | ? | .
Cc1c(NC(=O)c2ccc(-c3cccc([N+](=O)[O-])c3)o2)cccc1-c1nc2cc(Cl)ccc2o1 | . | . | . | i | i | .
Cc1cc(C)cc(NC(=O)CSc2nc3c(c(=O)[nH]2)CN(Cc2ccc(F)cc2)CC3)c1 | -1% | 2% | -4% | i | 21µM*! | 3%
N=c1n(CC(=O)c2ccc(Br)s2)c2ccccc2n1Cc1ccccc1 | -1% | -3% | ? | i | ? | ?
Cc1cc(C)c(OCC(=O)Nc2nc(-c3ccccn3)cs2)c(C)c1 | -19% | ? | 21% | ? | 6.5µM* | -16%
CCCCOC(=O)CSC1=C(C#N)C(c2ccc3c(c2)OCO3)CC(=O)N1 (configuration not stated) | -1% | 2% | -3% | i | i | 1%
CCCCCc1ccnc(CC(=O)c2ccc(OC)cc2)c1 | -16% | -5% | -10% | 23µM* | i | -14%
COC(=O)c1cccc(C23CC4(C2)[C@H](CN(Cc2ccc(C(F)(F)F)cc2)[C@@H]4c2ccccc2)C3c2ccc(C(F)(F)F)cc2)c1 (some centres not stated) | -11% | -28% | 0%[9.22 µM] | 13µM* | i | 0%
COC(=O)c1ccc(C)c(NC(=O)c2ccc(CN3CCc4ccccc4C3)cc2)c1 | 1% | -2% | 2% | i | i | 0%
COc1ccc(OC)c(-c2nnc3n2N=C(c2ccc(OC)c(OC4CCOC4)c2)CS3)c1 (configuration not stated) | . | . | ? | 0.12µM* | ? | ?
CNC(=O)C1CC(=O)N(CCc2ccc(OC)c(OC)c2)C(=Nc2ccc(F)cc2)S1 (configuration not stated) | 2% | 1% | ? | i | i | 11%
CN(C)c1ccc(C=c2c3ccccc3n3c2c2c([n+]3C)CCCC2)cc1 | ? | 6.5µM* | -2% | ? | i | ?
COc1ccc2c(c1)C(=O)CC(c1ccc3c(c1)OCCO3)O2 (configuration not stated) | -21% | -18% | 0% | i | i | -7%
CCOCCn1c(COc2ccc(C)cc2)nc2ccccc21 | 7% | 1% | 104% | ? | 16µM* | 19%
Cc1cccc(NC(=O)c2cccc(S(=O)(=O)N(C)c3ccccc3)c2)n1 | -13% | -2% | 4% | i | 7.3µM* | 24%
COC(=O)c1ccccc1NC(=O)c1ccc(-c2cccc(Cl)c2)o1 | 24% | 12% | -6% | i | i | -2%
O=S(=O)(c1ccccc1)c1nnn2c1nc(NCc1ccc(F)cc1)c1sccc12 | . | . | . | i | ? | .
O=[N+]([O-])c1cc(C(F)(F)F)cc([N+](=O)[O-])c1NCCNC(=S)Nc1ccc(Cl)c(Cl)c1 | 16µM* | ? | 0% | ? | i | ?
O=C(CCl)N1CCN(S(=O)(=O)Cc2ccccc2)CC1 | ? | ? | 211% | 23µM* | ? | ?
CCc1ccccc1NC(=O)Cn1nnc(C(=O)NCc2ccco2)c1N | . | . | . | 8.2µM* | ? | .
SMILES | HT1080-NT tox | HT1080 IDH1KD tx | SW480 rereplic | KB-3-1 cytotox | KB-V1 cytotox | MCF10A rereplic
CCOc1ccc(Cl)cc1-c1cc(C(=O)Nc2ccc(C(C)C)cc2)[nH]n1 | -24% | -25% | . | i | i | .
CC(NC(=O)c1ccccc1NC(=O)CN1CCc2ccccc2C1)c1ccccc1 (configuration not stated) | -15% | -29% | ? | ? | 18µM* | 26µM*
CC(C)(C)NC(=O)c1ccnc(C(C)(C)C)c1 | -4% | 2% | -16% | i | i | -2%
C=C1C=C(C)n2ncc(C(=O)Nc3cccc4cnccc34)c2N1 | . | . | . | ? | i | .
O=c1oc2ccccc2nc1/C=C(\O)c1ccccc1 | -6% | -5% | -9% | i | i | 2%
COC(=O)c1cc(NC(=O)CN(c2cccc(OC)c2)S(=O)(=O)c2ccccc2)ccc1Cl | -6% | -14% | 2% | 16µM* | 1.5µM* | 19%
Cc1nn(C(C)C(=O)Nc2cccc(F)c2)c(=O)c2c1sc1ccccc12 (configuration not stated) | . | . | . | i | i | .
COc1ccc(CCNC(=O)Cn2c(=O)n(-c3ccc(OC)c(OC)c3)c(=O)c3ccccc32)cc1OC | . | . | . | i | ? | .
O=C(O)c1ccc(NC2=C(n3nnc4ccccc43)C(=O)c3ccccc3C2=O)cc1 | -4% | -5% | 0% | i | i | ?
Cc1ccc([N+](=O)[O-])cc1-c1ccc(/C=C(\C#N)c2[nH]nc(N)c2C#N)o1 | ? | 16µM* | ? | ? | i | ?
COc1ccc(NC(=O)Cn2cc(C(=O)c3ccccc3)c(=O)c3cc(OC)ccc32)c(OC)c1 | . | . | . | i | ? | .
CCN(CC)C(=O)c1ccc2c(=O)n(Cc3cccc(Br)c3)c(=S)[nH]c2c1 | -16% | -2% | -2% | i | i | 10%
